Bioassay records from PubChem BioAssay.
Hits are enriched below; roughly 10% of the tested compounds scored in any of these assays.
HP1b binding inh: inhibitors of HP1-beta chromodomain binding to methylated histone tails; P83916; AlphaScreen HP1-beta / biotin-H3K9me3 peptide binding; Potency, µM (series often up to 114 µM), for the others: top-dose activity change, negative = inhibition, hits mostly inhibitors; 390,000 compounds, 0.56% hits; further: nearly all actives have a fitted effect of over 70% in size
Target sequence (P83916 whole entry, looked up): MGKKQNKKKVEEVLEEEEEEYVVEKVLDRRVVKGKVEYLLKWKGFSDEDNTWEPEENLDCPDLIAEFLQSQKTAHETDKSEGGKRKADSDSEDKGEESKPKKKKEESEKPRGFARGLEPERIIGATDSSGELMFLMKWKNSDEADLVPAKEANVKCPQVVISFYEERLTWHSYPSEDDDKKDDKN
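AlphaScreen: HP1-beta (50 nM) preformed 30 min with biotin-H3(1-18)K9me3 peptide (50 nM) in PBS pH 7.4, 0.01% Tween-20. Compound added for 30 min at RT, then streptavidin donor/nickel chelate acceptor beads (10 ug/mL) for 30 min.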
JMJD2A Tudor inh: JMJD2A Tudor domain (human) inhibition | O75164 | AlphaScreen JMJD2A-Tudor / H3K4me3 peptide binding | Potency, µM (titrated, usually from 114 µM), inactives show at the highest dose activity change, negative = inhibition, most hits filed as inhibitors | 390,000 compounds, 4.4% hits | AID 504339; further: on the % scale 0 is the no-effect control and ±100 the full control effect; nearly all actives have a fitted effect of over 50% in size
G9a block: G9a (human) methyltransferase inhibition; G9a H3K9 monomethylation, AlphaScreen, 2 h; Potency, µM (top dose mostly 102 µM), for the others: at the top dose activity, negative = inhibition, actives largely listed as inhibitors; 350,000 compounds, 8.8% hits; further: on the % scale 0 is the no-effect control and ±100 the full control effect; nearly all actives have a fitted effect of over 75% in size
Target sequence (Q96KQ7 913-1193 limits assumed): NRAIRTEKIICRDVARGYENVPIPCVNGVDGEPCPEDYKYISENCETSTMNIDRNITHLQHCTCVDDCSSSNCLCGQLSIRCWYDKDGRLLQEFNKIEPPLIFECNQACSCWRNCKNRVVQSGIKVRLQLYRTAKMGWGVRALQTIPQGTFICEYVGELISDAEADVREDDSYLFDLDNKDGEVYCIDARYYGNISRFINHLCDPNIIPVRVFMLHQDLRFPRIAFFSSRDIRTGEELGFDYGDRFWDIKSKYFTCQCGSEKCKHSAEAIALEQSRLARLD
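AlphaScreen detection with an anti-monomethyl H3K9 antibody quantified product after a 2 h room-temperature reaction containing 500 nM biotinylated H3K9 peptide, 20 µM SAM and 20 nM enzyme, which had been preincubated 15 min with compound.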
BAZ2B inh: inhibitors of human BAZ2B bromodomain; Q9UIF8; AlphaScreen BAZ2B-H3K14Ac peptide displacement; Potency, µM (top dose mostly 114 µM), for inactives: at the highest dose activity change, negative = inhibition, most hits filed as inhibitors; 360,000 compounds, 4.4% hits; AID 504333; further: on the % scale 0 is the no-effect control and ±100 the full control effect; nearly all actives have a fitted effect of over 60% in size
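AlphaScreen displacement: compounds (up to 110uM) incubated 30 min at room temperature with a preformed 50 nM BAZ2B/50 nM biotinylated H3K14Ac peptide complex in PBS pH 7.4 with Tween-20. Donor and acceptor beads at 10 ug/mL final added, 20 min light-protected before reading.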
GLS inh: inhibitors of human glutaminase (GLS); GLS enzymatic activity, qHTS titration; Potency, µM (doses to about 45.5 µM), for inactives: at the highest dose activity change, negative = inhibition, actives largely listed as inhibitors; 410,000 compounds, 0.21% hits; O94925; further: on the % scale 0 is the no-effect control and ±100 the full control effect
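Read-out is an Amplex red fluorescence increase coupled through glutamate oxidase and HRP, measured before and after 30 min room-temperature incubation. hKGA is in 45 mM KH2PO4 (pH 8.2) with 0.02% Tween-20; glutamine added as 1mM solution.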
An asterisk follows results filed as active; u = inconclusive; x = not tested or not shown; ! = not confirmed by another sample; [ ] = remark or other dose. The call rests on the fitted dose curve; in most records, active means well fitted curve in the direction sought with a large enough effect; inconclusive means small, poorly fitted or top-dose-only effect, or another doubt; inactive means no such curve, though single readings can be large; an effect the other way counts as inactive or inconclusive. Potency means the concentration at half of the fitted maximal effect.

SMILES	HP1b binding inh	JMJD2A Tudor inh	G9a block	BAZ2B inh	GLS inh
O=C(NC12CC3CC(CC(C3)C1)C2)C1CCCN1C(=O)Nc1ccccc1 (stereo unspecified)	8%	-11%	25%	-2%	8%
CC1CCC2(CC1)Nc1ccccc1C(=O)N2c1ccccc1 (stereo unspecified)	19%	-15%	71µM*	5%	-6%
O=C(CCN1C(=O)/C(=C/c2cccs2)SC1=S)Nc1ccc(C(=O)O)c(O)c1	27%	7%	45µM*	56µM*	10%
C/C(=C\C(=O)c1cccnc1)Nc1ccc(C(=O)O)cc1	15%	u	2.2µM*	u	x
Nc1ccc(O)c2c(=O)cc(-c3ccccc3Cl)oc12	26%	-20%	16µM*!	-6%	7%
O=[N+]([O-])c1cc(O)c2ncccc2c1	30%	18µM*	2%	5.6µM*	23%
CCSc1nc(O)cc(=O)[nH]1	50%	3%	7%[12.7 µM]	-18%	1%
N#CC1=C(N)Nc2ncnn2C1c1ccc([N+](=O)[O-])cc1 (stereo unspecified)	68%	-12%	u	-16%	11%
Cc1ccc(S(=O)(=O)N(C)C)cc1-n1c(SCC(=O)Nc2ccccc2)nc2ccccc2c1=O	42%	-2%[57.1 µM]	12%[59 µM]	1%	13%
CCOc1ccccc1NC(=O)C1CCN(S(=O)(=O)c2ccc(OC)c(OC)c2)CC1	25%	-20%	40µM*	-3%	-5%
Cc1nn(Cc2ccccc2)c(C)c1N	-4%	u	-8%	-35%	2%
O=C(CSc1nnc2ccc(-c3ccccn3)nn12)Nc1cccc(F)c1	x	x	x	x	-6%
COc1ccccc1C(=O)N(C)CC(=O)Nc1ccc(N2CCOCC2)cc1	21%	-15%	u	1%	23%
Cc1ccc(CCNC(=O)CNC(=O)c2cccs2)cc1	42%	5%	4%	0%	-13%
O=C(CCc1ccc(Oc2cc([N+](=O)[O-])cc([N+](=O)[O-])c2)cc1)N1CCCCCC1	u	40µM*	u	25µM*	5%
CCS(=O)(=O)C1=NSC2=NC(=O)/C(=C\c3ccc(OC(=O)c4ccco4)cc3)C(=N)N21	8%	-19%	45µM*	u	25%
CCCCN1C(=O)N(C)C2NC(=O)NC21 (stereo unspecified)	27%	-7%	0%[12.7 µM]	-23%	9%
COc1ccccc1C(=O)NC(=S)Nc1ccc(N2CCCC2)cc1	u	u	45µM*	1%	23%
CCOC(=O)c1c(C)c(C(=O)NCc2ccco2)c(C)n1Cc1ccccc1	-31%	35µM*	u	u	-15%
Cc1ccc(-c2nc3c(c(=O)[nH]c(=O)n3Cc3ccccc3)n2C)o1	-11%	u	1.4µM*	u	-9%
COCCN=C1Sc2nc3c(C)cccc3cc2CN1Cc1ccco1	-21%	u	11%[2.33 µM]	-9%	5%
Cc1cc(CNC(=O)CC2C(=O)NCCN2Cc2ccccc2C(F)(F)F)on1 (stereo unspecified)	48%	-1%	50µM*	-1%	3%
O=c1cc(CO)oc(CN2CCN(c3ccccc3)CC2)c1O	-6%	50µM*	22µM*	-31%	41%
Cc1ccc2sc(N(CCCN(C)C)C(=O)c3ccc(Br)s3)nc2c1C	4%	u	35µM*	u	1%
COc1ccccc1OCC(=O)N1CCN(C(=O)COc2ccccc2OC)CC1	28%	-20%	40µM*	-14%	3%
SMILES	HP1b binding inh	JMJD2A Tudor inh	G9a block	BAZ2B inh	GLS inh
O=C1NC(c2cc(Cl)cc([N+](=O)[O-])c2O)Nc2ccccc21 (stereo unspecified)	-4%	u	x	40µM*	u
O=C(Oc1ccccc1)n1c(=S)oc2ccccc21	-12%	20µM*	3.5µM*	-4%	27%
O=C(NN1CCOCC1)c1sc2cccc(F)c2c1Cl	13%	-30%	28µM*	-21%	18%
C=CCNc1nc(N)c(C(=O)Nc2cc(C)on2)s1	0%	u	u	-36%	14%
O=C(CCn1ccc2ccccc21)Nc1ccc(N2CCOCC2)cc1	-10%	-27%[57.1 µM]	50µM*	-9%	29%
O=[N+]([O-])c1ccc(-c2cnc(NO)nc2)cc1	38%	u	7.9µM*	5%	u
CCn1nc(C)c(CNC(=O)c2ccc(OC3CCN(Cc4ccccn4)CC3)cc2)c1C	11%	-10%	-5%	79µM*	0%
O=C(NC(=S)NCCO)c1sc2ccccc2c1Cl	38%	-8%	25µM*	u	-8%
Clc1ccc(CSc2ccc(-c3ccco3)nn2)cc1	23%	4%	-46%	5%	5%
O=C(NCCCN1CCOCC1)C1(c2ccccc2)CCOCC1	38%	0%	11%	11%	1%
CN(CC(=O)Nc1ccccc1Br)C(=O)CN1CCN(c2ccccc2Cl)CC1	17%	-10%	19%[59 µM]	6%	5%
Cc1ccccc1C(=O)Nc1cccc(C(=O)N/N=C/c2cc(Cl)cc([N+](=O)[O-])c2O)c1	u	50µM*	32µM*	22µM*	3%
Nc1c(Cl)cc2c(c1Oc1ccccc1)C(=O)c1ccccc1C2=O	-14%	-34%	10µM*	u	2%
C/C(=N\NC(=O)CN(c1ccc(C)cc1)S(C)(=O)=O)c1cccs1	9%	-9%	-4%	-2%	7%
COc1cc2c(=O)c(C(=O)c3ccc(C)c(C)c3)cn(Cc3ccc(F)cc3)c2cc1OC	24%	-15%	-39%[59 µM]	-23%	2%
CN1CCN(c2ccc(NC(=O)c3ccc(Oc4ccccc4)cc3)cc2)CC1	-38%	u	50µM*	u	-7%
COc1ccc(C2=CC(=O)N(Nc3ccccc3)C2=O)cc1	-9%	-23%	u	-22%	10%
O=S1(=O)N[C@@H](CC2=CCCCC2)C2CCCCC2O1 (stereo partly specified)	22%	-11%	25%	12%	2%
Nc1[nH][nH]c(=O)c1N=Nc1ccccc1	0%	-21%	x	x	u
Cc1noc(NS(=O)(=O)c2ccc(N/C=C\C(=O)c3ccncc3)cc2)c1C	28%	6%	50µM*	1%	6%
Cc1ccc(S(=O)(=O)N2[C@@H](c3ccc(Br)cc3)C(C(=O)O)=CC[C@H]2c2cccc(Cl)c2)cc1	6%	-19%	x	x	9%
